Measurements taken from PubChem BioAssay (EPA / NIEHS).
Active and inactive are the calls of the source. Rule for the calls: active = hit-call score of the fitted dose curve at least 0.9, where 1 is the maximum; inactive = score below 0.9.

Test: ATG_DR4_LXR_CIS: Attagene CIS-FACTORIAL HepG2 Assay for human Liver X Receptor (LXR), DR4 submotif (AID 2282929)
Conditions: HepG2 Attagene DR4 cis-reporter, mRNA transcription; actives raise or lower the signal
Method: ATG_CIS is a cell-based, multiplexed-readout assay that uses HepG2, a human liver cell line, with measurements taken at 24 hours after chemical dosing in a 24-well plate.ATG_DR4_LXR_CIS is one of 52 assay component(s) measured or calculated from the ATG_CIS assay. It is designed to make measurements of mRNA induction, a form of inducible reporter, as detected with fluorescence intensity signals by Reverse transcription polymerase chain reaction (RT-PCR) and Capillary electrophoresis technology.Data from the assay component ATG_DR4_LXR_CIS was analyzed into 1 assay endpoint. This assay endpoint, ATG_DR4_LXR_CIS, was analyzed with bidirectional fitting relative to DMSO as the negative control and baseline of activity. Using a type of inducible reporter, measures of mRNA for gain or loss-of-signal activity can be used to understand the reporter gene at the transcription factor-level as they relate to the gene NR1H2 and NR1H3. Furthermore, this assay endpoint can be referred to as a primary readout, because this assay has produced multiple assay endpoints where this one serves a reporter gene function. To generalize the intended target to other relatable targets, this assay endpoint is annotated to the nuclear receptor intended target family, where the subfamily is non-steroidal.
Human liver HepG2 cells are transiently transfected with multiple reporter transcription units (MRTUs) in 6-well plates using FuGene 6 reagent (Roche; 3 ml FuGene/1 mg DNA). The MRTU constructs are regulated by a cis-regulating element (promoter). […] A major difference between the CIS and TRANS system is that in CIS activities of endogenous TFs are measured, whereas the TRANS assay evaluates changes in activities of exogenous, chimeric NR-Gal4 proteins. […] At the end of 24 hour incubation, total RNA was isolated using TriZol reagent (Invitrogen). The isolated RNA is then reverse-transcribed using oligo(dT) primer and Mo-MLV reverse transcriptase (Invitrogen) with DNAse I (Ambion) treatment for 30 min. The one-tenth of the produced cDNA was amplified by PCR using Taq DNA polymerase (Invitrogen) and two reporter sequence-specific primers. The PCR products were fluorescently labeled by primer extension with 6-arboxyfluorescein (6-FAM) 5'-labeled reporter sequence-specific primer (2 min at 95 C, 20 s at 68 C and 10 min at 72 C) and these products were digested with 5U of HpaI (New England Biolabs) for 2h at 37 C. The fragments were purified using Qiaquick PCR columns (Qiagen), analyzed on an ABI 3130xL genetic analyzer (Applied Biosystems) with peak positions identified by using a set of X-rhodamine (ROX)-labeled MapMarker1000 molecular weight standards (BioVentures). The raw capillary electrophoresis data was processed using Attagraph software (Attagene).

| Compound | outcome | AC50 |
| --- | --- | --- |
| O=C(c1ccccc1)C1CCC1 | inactive | – |
| O=CN1CCCCC1 | inactive | – |
| FC(F)=C(F)OC(F)(F)C(F)(F)C(F)(F)F | inactive | – |
| CCCOCCOCCOCCO | inactive | – |
| CCc1ccc2c(c1)C(=O)c1ccccc1C2=O | inactive | – |
| CC=CC(=O)N(CC)c1ccccc1C | inactive | – |
| Cc1cc(O)c(Cl)c(C)c1Cl | inactive | – |
| CC(C)(C)c1ccc(OC(=O)c2ccccc2O)cc1 | inactive | – |
| N#[N+]c1ccc2c(S(=O)(=O)[O-])cccc2c1O | inactive | – |
| O=C(O)C(c1ccc(Cl)cc1)c1ccc(Cl)cc1 | inactive | – |
| COCCCOCCCOC | inactive | – |
| c1ccc2c(c1)ccc1cc3c(ccc4ccccc43)cc12 | inactive | – |
| Cc1ccccc1C | inactive | – |
| CCCCCC/C=C/C=O | inactive | – |
| O=C(C(Cl)Cl)N1CCOC12CCCCC2 | – | 12 µM (active) |
| CCc1nccnc1C | inactive | – |
| SCCc1cnccn1 | inactive | – |
| NC(=O)N=NC(N)=O | inactive | – |
| Nc1ccc(N)c(Cl)c1 | inactive | – |
| CCN(CCO)c1cccc(C)c1 | inactive | – |

| Compound | outcome | AC50 |
| --- | --- | --- |
| CCCCC(CC)COC(=O)c1ccccc1O (stereo not given) | inactive | – |
| CC(C)(C)c1ccc(-c2ccc(C(C)(C)C)cc2)cc1 | inactive | – |
| Cc1oncc1C(=O)Nc1ccc(C(F)(F)F)cc1 | inactive | – |
| COC(F)(F)C(F)(C(F)(F)F)C(F)(F)F | inactive | – |
| CCCCOCCOC(=O)COc1nc(Cl)c(Cl)cc1Cl | inactive | – |
| CC(=O)c1ccc2c(c1)CCCC2 | inactive | – |
| O=[N+]([O-])c1ccc(CO)cc1 | inactive | – |
| Nc1cccc(C(F)(F)F)c1 | inactive | – |
| Cc1ccc(C(C)c2ccc(C)c(C)c2)cc1C | – | 117 µM (active) |
| CCOC(=O)CC | inactive | – |
| N[C@H]1C(O)O[C@H](CO)[C@H](O)[C@@H]1O (stereo not given in full) | inactive | – |
| Cc1cc(C)c(C)c(C)c1 | inactive | – |
| C=C(C)C(=O)OCC(C)C | inactive | – |
| O=C(Oc1ccccc1)c1ccc2ccccc2c1O | inactive | – |
| CC/C=C\CCOC(=O)CCCCC | inactive | – |
| CCOCC(=O)O | inactive | – |
| O=C(Cl)c1cc(C(=O)Cl)cc(C(=O)Cl)c1 | inactive | – |
| OCCc1ccncc1 | inactive | – |
| C/C=C\C/C=C/CCCCCCCCOC(C)=O | – | 122 µM (active) |
| O=c1c2ccccc2oc2ccccc12 | inactive | – |
